# Laboratory results taken from ChEMBL document CHEMBL4513216, “Probing the Open Global Health Chemical Diversity Library for Multistage-Active Starting Points for Next-Generation Antimalarials” (ACS Infect Dis, 2020).
# The campaign covered roughly 69,000 compounds. About 8,600 (12%) showed an effect of 50% or more. For the sample, strong results were picked, then their nearest neighbours and some compounds at random.
# Test system: Plasmodium berghei
# Assay: Screen against P. berghei liver stage (PbLuc), transformed with Luciferase, at 10uM
# Type: functional, HepG2
# Conditions: tested at 10 uM
row,SMILES,INHIBITION
1,Cc1cc(C[C@@H]2CCC[C@H]2NCc2ccccc2C(F)(F)F)on1,70.5%
2,CCn1cc(CN2CCCN(C(=O)c3sc(C)nc3C)CC2)cn1,7.08%
3,CCOC1COC2(CCN(CC3CC3)CC2)C1 (stereo not drawn),26.7%
4,C[C@H]1CN(C(=O)c2cccnc2)C[C@@]12CCN(CCN1CCCC1)C2=O,23.6%
5,CC(=O)Nc1cc2c(cc1C)OCO2,19.3%
6,COCC1CN(Cc2ccoc2)Cc2nnn(C)c21 (stereo not drawn),-6.21%
7,c1cncc(C2CC3(CCN(c4cnccn4)CC3)c3ccccc32)c1 (stereo not drawn),54.1%
8,CN(CCOc1cccc(F)c1)CC(=O)Nc1ccncc1,21.55%
9,Cc1c2ncn(CC(=O)N(C)C)c(=O)c2nn1C,0%
10,c1cnc(N2CCCC3(COCCN(CC4CC4)C3)C2)nc1 (stereo not drawn),-6.23%
11,CCN(C(=O)C1Cc2cc(Cl)ccc2O1)C1CC1 (stereo not drawn),38.3%
12,Cc1nc(C(=O)N(C)C)nn1-c1ccccc1C(C)C,30.8%
13,Cn1c2ccc(F)cc2c2ncn(CCN3CCOCC3)c(=O)c21,45%
14,CN(Cc1ccco1)Cc1cncc2c1CCN(Cc1ccoc1)C2,38.5%
15,CC(=O)c1cnc(NCC2OCCc3ccccc32)nc1C (stereo not drawn),74.9%
16,Cc1ccc(S(=O)(=O)NC[C@H]2OC[C@@H](NCc3cccs3)[C@@H]2O)cc1,52.5%
17,CCOc1ccnc(NCc2nc(C)cc(C(F)(F)F)n2)n1,52.9%
18,CC(C)(C)n1ncc(NCC(O)c2ccccc2C(F)(F)F)c(Cl)c1=O (stereo not drawn),82.2%
19,CCCn1ncc(CN(Cc2cccnc2)Cc2cccs2)c1C,-4.87%
20,Cc1ccc(OCCN(C)C(C)c2cccc(S(N)(=O)=O)c2)cc1 (stereo not drawn),-31.8%
21,CC(C)c1[nH]c2ncccc2c1CN1CCN(S(=O)(=O)N(C)C)CC1,-33.6%
22,CN(Cc1nnc(C2CC2)n1C)S(=O)(=O)c1ccc(F)c(C#N)c1,-6.46%
23,O=C(CCC(=O)N1CCNC(=O)C1c1cccc(F)c1)NC1CCCC1 (stereo not drawn),55.5%

row,SMILES,INHIBITION
1,CCc1nccn1C1CCCN(C(=O)c2ccc3c(c2)OCCO3)C1 (stereo not drawn),52.5%
2,O=C(NCC1CC1)N1CCN(Cc2ccc3c(c2)OCCO3)CC1,13.9%
3,CCn1ncc(S(=O)(=O)N[C@@H]2CC[C@@H](n3ccnc3)[C@@H]2O)c1C,4.65%
4,Cc1oc(C(=O)Nc2ccccc2F)cc1S(N)(=O)=O,17.5%
5,Cc1noc(C)c1-c1cc(CCC2CN(C(=O)CN)CCO2)ncn1 (stereo not drawn),-7.005%
6,Cc1sc2c(C3CCCNC3)nc(Nc3cccc(F)c3)n2c1C (stereo not drawn),36.5%
7,O=c1c(-c2ccnc(N3CCCC[C@@H]3CO)n2)cnc2sccn12,35.2%
8,Cc1cccc(C(=O)Oc2cc(=O)n3cccc(C)c3n2)c1,-51.1%
9,c1cnc2[nH]nc(C3CCN(Cc4ccsc4)CC3)c2c1,22%
10,COC(=O)CCc1c(C)nn(-c2nc(C)cc(=O)[nH]2)c1C,-12.6%
11,O=C(O)CCCC(=O)NCC1(O)CCN(c2ccnc3cccnc23)C1 (stereo not drawn),17.25%
12,COc1ccc(O[C@H]2COCCN(C(=O)c3ccno3)C2)cc1,-11.1%
13,Cc1cc(C)c(CNc2cnn(CC(O)CN(C)C)c2)c(C)c1 (stereo not drawn),29.8%
14,Nc1cc(C(=O)N2CCCC(C(=O)CCc3ccccc3)C2)ccn1 (stereo not drawn),49.3%
15,Cc1ccc2cccc(S(=O)(=O)N(C)CC3CCN(C)C3)c2n1 (stereo not drawn),16%
16,Cc1cccc(N2CCCN=C2NC(=O)c2cccc(Cl)c2)c1,-25.5%
17,Cc1ccc2c(c1)C1(CC2)CCN(CC(=O)O)CC1,19.5%
18,Cc1nc(CN2CCCC2Cn2cncn2)nc2ccccc12 (stereo not drawn),5.7%
19,CC(C)(C)CC(=O)NCC(=O)Nc1ccn(Cc2cccnc2)n1,21.6%
20,CCn1nc(C)c2nnn(CC(=O)Nc3ccccc3F)c(=O)c21,40.8%
21,Cc1ccc(-c2cccc(-c3ccn(CCN4CCCC4)n3)c2)nn1,46.8%
22,CN(CC1(O)CCCC1)C(=O)c1cccc(Nc2cnccn2)c1,22%
23,CC(=O)NCCNC(=O)c1cc(C)ccc1SC1CCCC1,49.9%

row,SMILES,INHIBITION
1,Cc1cccnc1CNCC1(O)CCCN(CC2CCC2)C1=O (stereo not drawn),9.96%
2,c1ccc(COC[C@H]2CCC[C@@]23CNCCO3)nc1,62.9%
3,Fc1ccc(-c2cnc(CN3CCn4c(nnc4C4CC4)C3)o2)cc1,21.8%
4,CCNC(=O)CNC(=O)Nc1c(F)cc(F)cc1-c1ccccc1,7.77%
5,CC(NCCn1cccn1)c1ccccc1F (stereo not drawn),27.9%
6,COc1cc(OC)c(C2Nc3cc(Cl)ccc3C3=NCCN32)cc1OC (stereo not drawn),73.9%
7,Cc1n[nH]c(C2CN(C(=O)c3cc(Cl)c[nH]3)CCO2)n1 (stereo not drawn),31.6%
8,COC1CN(C(=O)OCC(C)C)CCC(=O)N(C)c2ccccc21 (stereo not drawn),52.5%
9,CN1C[C@@H]2COC[C@]2(C(=O)NCCc2cccs2)C1,34.6%
10,COc1ccccc1CNC(=O)C1=NN(c2ccc(C)cc2)C(=O)CN1,18.1%
11,O=C(c1ccco1)N1C[C@@H]2[C@@H](C1)OCC(=O)N2Cc1cccnc1,35.8%
12,COc1cccc(CC(=O)N2CCC(O)(C(F)(F)F)C2)c1 (stereo not drawn),49.1%
13,CCN1C(=O)C2(CCOCC2)c2cc(NC(=O)c3csnn3)ccc21,-35.2%
14,COCC(=O)N(Cc1cccc(C)c1)Cc1ccccc1OC,51.7%
15,CCOc1ccc(C(F)(F)F)cc1NCc1cc(C)on1,64.7%
16,CCOC(C)c1noc(CN2CCN(CC3CCCC3)CC2)n1 (stereo not drawn),28%
17,Cc1ccccc1CC(=O)N(C)CC1(O)CCCN(c2ccccn2)C1 (stereo not drawn),-10.5%
18,CCn1nc2c(cc1=O)CN(Cc1nc(C)c3ccccc3n1)CC2,-3.72%
19,Cn1c(C(=O)NC(Cc2ccsc2)c2cccnc2)cc(=O)n(C)c1=O (stereo not drawn),-12.3%
20,O=C(Nc1ccc(-c2cnc(NCCO)nc2)cc1)[C@@H]1CCCCN1,23.4%
21,CN(C)C[C@@H]1CN(C2CCN(c3ccc(Cl)cc3)CC2)C[C@@H]1CO,-86.5%
22,CC(=O)N1CCC2(CCCN(S(=O)(=O)c3ccc(F)cc3)C2)C1 (stereo not drawn),-4.82%
